Source: PubChem BioAssay (several laboratories)
CYP2C9 act: activators of human CYP2C9; recombinant CYP2C9, luciferin-H conversion, luminescence; stronger effect = higher value; factor 1 = untreated enzyme, 0 = blocked; activation factor at 5 µM; AID 1024; P11712; 96,000 compounds, 1.4% hits;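 active = activation factor of 2 or more for CYP2C9 at a 5 µM dose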;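 also: 0 = sulfaphenazole-blocked wells and 1 = vehicle-only wells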
Target sequence (P11712 whole entry, looked up): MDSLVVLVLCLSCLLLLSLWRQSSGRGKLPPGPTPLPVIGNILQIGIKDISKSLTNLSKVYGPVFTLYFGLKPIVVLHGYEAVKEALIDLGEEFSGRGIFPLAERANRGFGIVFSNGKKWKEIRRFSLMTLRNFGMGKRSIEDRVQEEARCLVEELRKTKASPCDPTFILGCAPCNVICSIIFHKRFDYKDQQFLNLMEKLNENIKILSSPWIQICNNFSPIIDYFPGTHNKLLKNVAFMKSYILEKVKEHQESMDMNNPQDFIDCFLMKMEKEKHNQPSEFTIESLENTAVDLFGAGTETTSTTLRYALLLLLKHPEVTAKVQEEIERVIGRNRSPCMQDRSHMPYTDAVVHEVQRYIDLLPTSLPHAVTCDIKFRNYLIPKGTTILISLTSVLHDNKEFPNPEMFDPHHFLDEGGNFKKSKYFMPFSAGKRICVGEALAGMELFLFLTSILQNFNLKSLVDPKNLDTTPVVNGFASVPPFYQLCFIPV
MRP-1 activ: MRP-1 activation; 140,000 compounds, 0.61% hits; AID 799; viability increase, % at 10 µM; H69AR cells + doxorubicin, viability rescue, CellTiter-Glo;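 active = viability gain under doxorubicin at or above a set limit, the compound median plus 3 SD, cut at about 4.7% in these data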;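 also: MRP-1 overexpressing cells given doxorubicin 25 µM after compound pretreatment; 18-22 h compound pretreatment then 72 h with doxorubicin before readout; 0% = doxorubicin-only wells and 100% = vehicle-treated cells without doxorubicin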
MRP reversal: reverses drug resistance mediated by MRP | 85,000 compounds, 0.04% hits | H69AR cells + 2 uM doxorubicin, CellTiter-Glo, 72 h | differential viability (reversal), % at 10 µM;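 active = viability drop by adding the cancer drug above about 55%, with treated viability meeting a 40% cutoff, limit read from the data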;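 also: viability without doxorubicin minus viability with 2 µM doxorubicin for each compound; larger differential means the compound sensitizes cells more to doxorubicin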
CYP2C19 inh: inhibitors of human CYP2C19; P33261; CYP2C19 Supersomes, luciferin-H EGE luminescence, 30 min; inhibition, % at 5 µM; 96,000 compounds, 21% hits; AID 778;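 active = CYP2C19 inhibition above a set limit at 5 µM in the primary screen, cut at about 50% in these data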;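 also: plate controls were negative control wells for no effect and 2.5 mM tranylcypromine positive control for full effect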
CYP2C9 inhib: human CYP2C9 inhibition. P11712. AID 777. CYP2C9 Supersomes, luciferin-H conversion, luminescence. inhibition, % at 5 µM. 96,000 compounds, 20% hits;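 active = blocking of liver enzyme CYP2C9 beyond about 50% at 5 µM, limit read from the data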
CYP2C19 act: cytochrome P450 2C19 (human) activation. P33261. recombinant CYP2C19, luciferin-H EGE luminescence; stronger effect = higher value; 0 = fully inhibited enzyme, 1 = untreated enzyme. activation factor at 5 µM. 96,000 tested, under 10 active;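 active = activation factor of at least 2 at 5 µM in the primary screen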;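 also: 0 = wells with 2.5 mM tranylcypromine and 1 = vehicle-only wells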
An asterisk follows results filed as active; . = no result shown. A selection: hits, their analogues and other compounds. The true share with any hit is near 21%.

SMILES | CYP2C9 act | MRP-1 activ | MRP reversal | CYP2C19 inh | CYP2C9 inhib | CYP2C19 act
CCOC(=O)c1c(C)nc2sc3c(=O)n(-c4ccc(C(C)=O)cc4)cnc3c2c1-c1ccc(OC)cc1 | 0.2 | -0.4 | . | 70.0* | 76.5* | 0.3
CCSc1nnc(NC(=O)c2nc(-c3ccccc3)n(-c3ccccc3)n2)s1 | 0.1 | -1.4 | -7.8 | 54.9* | 92.3* | 0.5
Nn1c(SCC(=O)Nc2cccc(F)c2)nnc1C1CCCCC1 | 0.5 | 0.0 | 3.9 | 54.3* | 52.8* | 0.5
CCOc1ccccc1N1CCN(C(=O)c2cc[n+]([O-])cc2)CC1 | 1.1 | -1.7 | . | 80.2* | -5.6 | 0.2
O=C(Oc1ccc(Cl)c2cccnc12)c1ccco1 | 0.8 | -2.7 | -1.1 | 53.4* | 24.1 | 0.5
O=S(=O)(NCc1cccs1)c1cccc(S(=O)(=O)N2CCCCC2)c1 | 0.8 | -2.2 | -8.0 | 52.3* | 21.1 | 0.5
Cc1cccc(S(=O)(=O)Nc2nc3ccccc3nc2NCc2ccc3c(c2)OCO3)c1 | . | 0.9 | . | . | . | .
Cn1c(=O)c2c(nc(CN3CCN(c4ccccc4)CC3)n2Cc2c(F)cccc2Cl)n(C)c1=O | 0.7 | -5.5 | 59.8* | 27.3 | 29.0 | 0.7
Oc1ccc(/C=N/NC2=NCCCCC2)cc1 | 1 | -0.6 | . | 9.2 | 1.6 | 0.9
Cc1ccc(NC(=O)C2CC(=O)N/C(=N/N=C/c3ccco3)S2)cc1C (stereo unspecified) | . | -2.1 | . | . | . | .
CCCNCC1C(Oc2ccc(Cl)cc2)C(=O)N1c1ccccc1C (stereo unspecified) | . | -3.4 | . | . | . | .
CCn1c(=O)cc(OCC(=O)N2CCCC2)c2ccccc21 | 1.1 | -2.6 | 17.9 | -11.4 | -7.1 | 1.1
Cc1ccc(CNC(=O)Nc2ccccc2)cc1 | 0.7 | -0.3 | -0.4 | 91.5* | 32.2 | 0.1
O=S(=O)(c1ccc(Br)cc1)N1CCCN(Cc2cccc(F)c2)CC1 | . | -2.9 | 1.7 | . | . | .
O=C(CSc1nc2ccccc2n1CCc1ccccc1)NC1CC1 | . | -0.3 | . | . | . | .
CC1(C)CC(=O)C=C(NCC2CCCO2)C1 (stereo unspecified) | 1.1 | 0.2 | -9.8 | -0.7 | -9.5 | 1
CN(C)c1ccc(CC(=O)c2nc3ccccc3s2)cc1 | . | 1.5 | . | . | . | .
Cc1ccc(Cl)cc1N1CCN(C(=O)CCC(=O)O)CC1 | 1.1 | -3.1 | 54.7 | -13.9 | -7.6 | 1.1
CCSCCOC(=O)C1=C(C)NC2=C(C(=O)CCC2)C1c1coc2ccccc2c1=O (stereo unspecified) | 0.5 | -1.7 | -1.9 | 16.6 | 52.0* | 0.8
COc1cc2c(cc1OC)C(c1ccc(-c3ccc(Cl)cc3Cl)o1)=NCC2 | 0.4 | -1.9 | . | 28.6 | 56.3* | 0.7
CC1CCCCC1NC(=O)/C(C#N)=C/c1ccccc1F (stereo unspecified) | . | -5.1 | . | . | . | .
COc1ccc(-c2nc(N)nc(C)c2Oc2ccccc2Br)c(O)c1 | 0.1 | -1.4 | -40.1 | 85.3* | 94.1* | 0.1
COc1cccc(Nc2ncnc3c2cnn3C)c1 | 1.1 | -0.5 | 7.9 | 1.9 | -11.8 | 1
COc1ccc(CNn2c(C)nc3ccccc3c2=O)cc1 | 0.6 | -4.1 | -37.0 | 96.3* | 42.3 | 0
CC(C)COCC1CC2(CC(C)C(=O)CC2=O)C(=O)O1 (stereo unspecified) | 0.8 | -2.3 | 9.3 | 7.6 | 20.7 | 0.9
SMILES | CYP2C9 act | MRP-1 activ | MRP reversal | CYP2C19 inh | CYP2C9 inhib | CYP2C19 act
Cc1nn(Cc2ccc(F)cc2)c(C)c1NC(=O)c1cnn2c1NC(c1ccccc1)CC2C(F)(F)F (stereo unspecified) | 0.3 | -1.4 | 8.6 | 31.9 | 66.9* | 0.7
CCOC(=O)C1CCCN(C(=S)Nc2cc(C)cc(C)c2)C1 (stereo unspecified) | 0.9 | -1.4 | . | 70.3* | 12.9 | 0.3
Cn1c(=O)c2c(nc(Sc3n[nH]c(N)n3)n2Cc2ccccc2Cl)n(C)c1=O | 0.8 | -2.0 | 2.2 | 53.8* | 15.1 | 0.5
Cc1nnc(NC(=O)CCCN2C(=O)c3ccccc3C2=O)s1 | 0.9 | -0.6 | 2.8 | 8.9 | 9.8 | 0.9
O=C(Nc1ccccc1)c1ccc(N2CCN(c3ccccc3)CC2)c(S(=O)(=O)N2CCOCC2)c1 | 0.2 | -1.3 | -10.2 | 58.2* | 76.5* | 0.4
COc1cc(OC)cc(C(=O)N2CCN(S(C)(=O)=O)CC2)c1 | 1.2 | -2.6 | 14.3 | 12.1 | -23.1 | 0.9
COc1ccc(OCc2nnc(SCC(=O)NNC(=O)c3ccc(C)cc3)n2C)cc1 | . | -1.4 | . | . | . | .
Fc1ccc(-c2nn3c(C4COc5ccccc5O4)nnc3s2)cc1 (stereo unspecified) | 0.5 | 0.0 | -13.5 | 6.8 | 49.0 | 0.9
Cc1ccc(NC(=O)c2ccc(CSc3nnc(-c4ccncc4)n3C)cc2)c(C)c1 | 0.3 | -2.9 | . | 20.3 | 65.8* | 0.8
CN1CCN(C(=O)c2ccc3c(=O)n(Cc4ccco4)c(=S)[nH]c3c2)CC1 | 0.6 | -1.0 | 10.2 | 23.7 | 42.6 | 0.8
